Reference: PubChem BioAssay AID1347145 (National Center for Advancing Translational Sciences (NCATS), 2019)
Records with an inconclusive call do not appear. Where a call stands in place of a potency, no number is given. The source made the active and inactive calls. Calls follow the shape of the dose curve; as a rule, active = well fitted inhibition curve with a large enough effect; inconclusive = small, poorly fitted or top-dose-only effect; inactive = no such curve, though single readings can be large or run the other way.

Target: N-terminal Xaa-Pro-Lys N-methyltransferase 1 (Homo sapiens) (UniProt Q9BV86)
Assay: qHTS Assay for Inhibitors of N-terminal methyltransferase 1 (NTMT1): MTaseGlo Assay Confirmatory Screen, Round 1
Settings: Recombinant NTMT1, MTase-Glo SAH luminescence; series mostly up to 57.1 µM
Summary of the method: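 Luminescence from MTase-Glo conversion of SAH to ATP measured activity after a 30 min RT reaction with 1 µM SPKRIA substrate, 100 µM SAM and 125 nM enzyme. Normalization used no-enzyme and DMSO controls, followed by Hill fitting.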
Potency is read from the fitted curve at half-maximal effect.

Chain of N-terminal Xaa-Pro-Lys N-methyltransferase 1 (Homo sapiens) (Q9BV86 whole entry, looked up): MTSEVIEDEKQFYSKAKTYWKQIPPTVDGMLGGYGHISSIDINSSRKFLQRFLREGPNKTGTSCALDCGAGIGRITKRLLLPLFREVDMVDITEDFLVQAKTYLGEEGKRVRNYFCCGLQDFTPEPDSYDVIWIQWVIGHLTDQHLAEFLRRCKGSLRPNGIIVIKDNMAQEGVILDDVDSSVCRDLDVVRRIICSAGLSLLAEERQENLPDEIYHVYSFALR

Q: `Nc1ncnc2c1[nH]c(=O)n2C1CC(O)C(CO)O1` (stereo unspecified) was tested. Which Potency did it give?
A: inactive

Q: `COc1cc2nc(N3CCN(C)CC3)nc(NC(C)C)c2cc1OC` was tested. Which Potency did it give?
A: inactive

Q: With `COc1cc2nc(N3CCOCC3)nc(NC3CCN(Cc4ccccc4)CC3)c2cc1OC` as the molecule, how does the Potency read?
A: inactive

Q: Which Potency does the source give for `CNc1ncnc2c1ncn2[C@@H]1O[C@H](CO)C(O)[C@H]1O` (stereo partly specified) here?
A: inactive

Q: With `Nc1ncnc2c1ncn2[C@@H]1O[C@H](COP(=O)(O)O)[C@@H](O)[C@@H]1O` as the molecule, how does the Potency read?
A: inactive

Q: `COc1cc2c(NC3CCN(C(C)C)CC3)nc(N3CCCN(C)CC3)nc2cc1OCCCN(C)C` was tested. Which Potency did it give?
A: inactive

Q: How did the Potency turn out when `CCN(c1cc(-c2ccc(CN3CCOCC3)cc2)cc(C(=O)NCc2c(C)cc(C)[nH]c2=O)c1C)C1CCOCC1` was run?
A: inactive

Q: For `CCCN(C)CCCOc1cc2nc(N3CCCN(C)CC3)nc(NC3CCN(C)CC3)c2cc1OC`, which Potency is on record?
A: inactive

Q: With `O=C(Nc1ncnc2c1ncn2[C@@H]1O[C@@H]2COP(=O)(O)O[C@H]2[C@H]1O)c1ccccc1` as the molecule, how does the Potency read?
A: inactive

Q: With `COc1cc2c(NC3CCN(C)CC3)nc(N3CCCN(C)CC3)nc2cc1OCCN(C)CCN(C)C` as the molecule, how does the Potency read?
A: inactive

Q: For `COc1cc2nc(N3CC[C@H](N(C)C)C3)nc(NC3CC3)c2cc1OC`, which Potency is on record?
A: inactive

Q: How did the Potency turn out when `COc1cc2c(NC3CCN(C(C)C)CC3)nc(N3CCCN(C)CC3)nc2cc1OCCOCCN1CCCC1` was run?
A: inactive

Q: For `COc1cc2nc(N3CCCCC3)nc(NC3CCN(Cc4ccccc4)CC3)c2cc1OC`, which Potency is on record?
A: inactive

Q: Which Potency does the source give for `OC[C@H]1O[C@@H](n2cnc3c(NC4CCCC4)ncnc32)[C@H](O)C1O` (stereo partly specified) here?
A: inactive

Q: `Cc1cc(C)c(CNC(=O)c2cc(-c3ccc(CN4CCOCC4)cc3)cc3c2cnn3C2CCCC2)c(=O)[nH]1` was tested. Which Potency did it give?
A: inactive

Q: How did the Potency turn out when `Nc1ncnc2c1ncn2[C@@H]1O[C@H](COP(=O)(O)OP(=O)(O)O)[C@@H](O)[C@H]1O` was run?
A: inactive

Q: For `OCCNc1ncnc2c1ncn2[C@@H]1O[C@@H](CO)[C@H](O)[C@@H]1O`, which Potency is on record?
A: inactive

Q: Which Potency does the source give for `CNC(=O)[C@H]1O[C@@H](n2cnc3c(N)ncnc32)[C@H](O)[C@@H]1O` here?
A: inactive

Q: With `Nc1ncnc2c1ncn2[C@@H]1O[C@H](CO)C[C@@H]1O` as the molecule, how does the Potency read?
A: inactive

Q: Which Potency does the source give for `Nc1ncnc2c1ncn2[C@H]1O[C@@H](CNS(=O)(=O)NC(=O)c2cccc(-c3noc(-c4ccccc4F)n3)c2)[C@H](O)[C@@H]1O` here?
A: 1.93 µM (active)

Q: Which Potency does the source give for `Nc1ncnc2c1ncn2[C@H]1C[C@H](O)[C@@H](CO)O1` here?
A: inactive

Q: With `COc1cc2c(NC3CCN(C(C)C)CC3)nc(N3CCCN(C(C)C)CC3)nc2cc1OCCCN1CCCCC1` as the molecule, how does the Potency read?
A: inactive

Q: How did the Potency turn out when `Nc1ncnc2c1ncn2[C@@H]1O[C@H](COP(=O)(O)OP(=O)(O)OC[C@H]2OC(O)[C@H](O)[C@@H]2O)[C@@H](O)[C@H]1O` (stereo partly specified) was run?
A: inactive

Q: How did the Potency turn out when `C/C(=C\CNc1ncnc2c1ncn2[C@@H]1O[C@@H](CO)[C@@H](O)[C@H]1O)CO` was run?
A: inactive

Q: `OC[C@H]1O[C@@H](n2cnc3cncnc32)[C@H](O)[C@@H]1O` was tested. Which Potency did it give?
A: 13.7 µM (active)

Q: Which Potency does the source give for `C[C@H](Cc1ccccc1)Nc1ncnc2c1ncn2[C@@H]1O[C@H](CO)[C@@H](O)[C@H]1O` here?
A: inactive

Q: For `COc1cc2nc(Nc3ccccc3)nc(NC3CC3)c2cc1OC`, which Potency is on record?
A: inactive

Q: How did the Potency turn out when `COc1cc2nc(N3CCN(C)CC3)nc(N3CCOCC3)c2cc1OC` was run?
A: inactive

Q: For `OC[C@H]1O[C@@H](n2cnc3c(Nc4ccccc4)ncnc32)[C@H](O)[C@@H]1O`, which Potency is on record?
A: inactive

Q: For `CCNC(=O)[C@H]1O[C@H](n2cnc3c(N)nc(NCCc4ccc(CCC(=O)O)cc4)nc32)[C@@H](O)[C@@H]1O`, which Potency is on record?
A: inactive

Q: With `Nc1ccc(CCNc2ncnc3c2ncn3C2OC(CO)C(O)C2O)cc1` (stereo unspecified) as the molecule, how does the Potency read?
A: inactive

Q: For `COc1cc2c(NC3CCN(C(C)C)CC3)nc(N3CCC(F)(F)CC3)nc2cc1OCCCN1CCCCC1`, which Potency is on record?
A: inactive

Q: For `Nc1nc2c(ncn2[C@@H]2O[C@H](CO)[C@@H](O)[C@@H]2O)c(=O)[nH]1`, which Potency is on record?
A: inactive

Q: Which Potency does the source give for `CO[C@@H]1[C@@H]2OP(=O)(O)OC[C@H]2O[C@H]1n1c(Sc2ccc(Cl)cc2)nc2c(N)ncnc21` here?
A: inactive

Q: Which Potency does the source give for `CSc1nc(N)c2ncn([C@@H]3O[C@H](COP(=O)(O)OP(=O)(O)OP(=O)(O)O)[C@@H](O)[C@H]3O)c2n1` here?
A: inactive

Q: With `CSCC1OC(n2cnc3c(N)ncnc32)C(O)C1O` (stereo unspecified) as the molecule, how does the Potency read?
A: inactive
